Screens: PubChem, several laboratories
The entries come from a sample that favours hits as a whole.
AMPAR-TARP mod = modulators of GluA2-stargazin AMPA receptor complexes, primary screen, cell-based, membrane potential dye; HEK293 GluA2+stargazin, membrane potential dye (FDSS), glutamate EC50; hits were called plate by plate, in both directions; calls only at 30 µM; 40,000 compounds, 3.5% hits; AID 1259245, 2017;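 active = any of four per-well response measures lying three or more SD from its plate-wide compound average, in either direction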
GIRK2 act = activators of NPY4-receptor-primed GIRK2 channels, summary, cell-based, HEK293, thallium flux; AID 1259324, 2017; 34,000 tested, under 10 active; activation (% efficacy), % for hits at 37.5 µM; G protein-activated inward rectifier potassium channel 2 (Homo sapiens), P48051; HEK293 GIRK2/NPY4 cells, thallium flux fluorescence;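 active = primary screen hit, no activity in plain HEK293 cells, and in GIRK2-only cells above 5% efficacy rising with concentration; inactive = the rest, including fluorescent compounds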;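 note: efficacy is normalized control-subtracted fluorescence 15 s after thallium addition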
* = called active by the depositor; i = inactive; x = not tested or not shown; + = active, no number.

SMILES | AMPAR-TARP mod | GIRK2 act
CCNc1nc2c(c(=O)n(C)c(=O)n2C)n1CCCOc1ccccc1 | i | i
Cc1cccc(-n2nnc(C(=O)NC3CCCCC3)c2N)c1 | + | i
Cc1cc(N2CCCC2)nc(N2CCN(C(=O)c3ccccc3)CC2)n1 | + | x
Cc1ccc(S(=O)(=O)NCCn2nc(-c3ccc(Cl)cc3)ccc2=O)cc1C | i | x
CCNC(=O)NCC1CCN(C(=O)NC(C)(C)C)CC1 | i | i
Cc1ccc(CNC(=O)c2cc3c(=O)n4ccccc4nc3n(Cc3ccco3)c2=N)cc1 | i | i
O=C(COc1ccccc1)N1CCN(c2ccc(-c3ccncc3)nn2)CC1 | i | i
CCOc1cc(/C=C/c2ccc3cccc(O)c3n2)ccc1OC | + | x
CC1CCN(C(=O)CSc2ccnc3c2c(=O)n(C)c(=O)n3C)CC1 | i | x
CCN1C(SCC(=O)NCc2cccc(OC)c2)=NS(=O)(=O)c2ccccc21 | i | i
CCCN1C(=O)NC2(CCN(C(=O)Nc3ccccc3C(F)(F)F)CC2)C1=O | x | i
COc1ccc(OC)c(-c2cc(C(=O)N3CC(c4nc(-c5ncccn5)no4)C3)n(C)n2)c1 | i | x
CCOC(=O)CCC(=O)Nc1ccc2c(c1)N(C(=O)c1ccco1)CC2 | i | i
